The full list was thinned out, with hits kept by preference.
mHTT-CaM PPI inh: inhibitors of human mutant huntingtin-calmodulin interaction | P42858 | AlphaScreen His-mHTT/GST-CaM binding, luminescence | inhibition, % at 15 µM | 3.6% of 190,000 active | AID 1671202
Pf apPOL inh: Pf-apPOL DNA polymerase inhibition | Recombinant Pf-apPOL, molecular beacon fluorescence, 1.5 h | inhibition, % at 10 µM | 0.25% of 210,000 active
Hits are given with their value; – = inactive; · = not tested or not shown. Rule as the data show it: active = inhibition above about 50%; inactive = the rest.

SMILES	mHTT-CaM PPI inh	Pf apPOL inh
Cc1cc(NC(=O)c2ccc(S(=O)(=O)N(C)C)o2)no1	–	–
O=C(CN(c1cc(C(F)(F)F)ccc1Cl)S(=O)(=O)c1ccccc1)Nc1ccccc1	99	–
CC(C)C1C(=O)N(Cc2cn(CCC3OCCCO3)nn2)CCS(=O)(=O)N1Cc1ccc(-c2ccccc2)cc1 (stereo unspecified)	55.7	–
Cc1cc2c(cc(C(=O)NCc3ccccn3)n2CC(C)C)s1	69.5	–
Cc1ccc(OCCSCc2nnc(NC(=O)Nc3ccccc3F)s2)cc1	–	–
Cn1c(SCc2ccc(Cl)cc2)nc(O)cc1=O	–	–
N#CC1=C(N)Oc2n[nH]c(-c3ccccn3)c2C1c1ccc2c(c1)OCO2 (stereo unspecified)	62.0	–
COc1ccccc1C(CC(=O)N1CCCC1)c1ccc2c(c1)OCO2 (stereo unspecified)	–	–
CC1(C)C(C=C(Cl)Cl)C1C(=O)Nc1ccc(S(N)(=O)=O)cc1 (stereo unspecified)	–	–
N#CCC[C@@H]1CC[C@]2(CCCN(C(=O)c3ccco3)C2)O1	98.8	–
Cc1cccc(CNC(=O)CCC2CCN(c3cc(NC4CC4)ncn3)CC2)c1	–	–
CN(C)CCCN(C(=O)Cc1ccccc1)c1nc2ccc(Br)cc2s1	100	–
O=C1C=CC(=Nc2ccc(Br)cc2)C=C1	87	–
O=C1C2=C(Nc3ccccc3SC2c2cccs2)c2ccccc21 (stereo unspecified)	73	–
Cc1ccc(C2=NC(=O)/C(=C\c3cc(O)c(O)c(Br)c3)S2)cc1	95.0	–
COc1ccc(C(=O)N2CCn3cnnc3C2)cc1OC	–	–
COc1cc(OC)cc(N2CCN(Cc3ccccc3)C(C)C2=O)c1 (stereo unspecified)	–	–
OC(COCC12CC3CC(CC(C3)C1)C2)CN1CCN(Cc2ccccc2)CC1 (stereo unspecified)	–	–
CCSc1ccccc1C(=O)Nc1nnc(-c2cc(Cl)ccc2Cl)o1	–	–
CCOc1ccc(Nc2nc(-c3ccccn3)cs2)cc1	99	–
COc1cccc(C2Sc3ccccc3NC3=C2C(=O)c2ccccc23)c1 (stereo unspecified)	76	–
CN1C(=O)c2cccnc2Sc2cc(NC(=O)c3cccc(Cl)c3)ccc21	–	–
CCCC(C)C(=O)N1CCN(c2nc3ccccc3n(C)c2=O)CC1 (stereo unspecified)	–	–
O=C(NC(c1cccs1)c1cc([N+](=O)[O-])c2cccnc2c1O)C1CCCCC1 (stereo unspecified)	–	–
Cc1nn(CC(=O)Nc2ccc(Br)c3cccnc23)c(=O)c2ccccc12	–	–
SMILES	mHTT-CaM PPI inh	Pf apPOL inh
CC(C)C1C(=O)N(Cc2cn(CCC3OCCCO3)nn2)CCS(=O)(=O)N1Cc1ccc(-c2ccc(F)nc2)cc1 (stereo unspecified)	–	–
CCCc1ccc(Oc2cn[nH]c2-c2ccc(O)c(C)c2O)cc1	90	–
O=C(NCCN1CCOCC1)C(=O)NCCN1CCOCC1	–	·
COc1ccc(C2CC(C3C(=O)c4ccccc4C3=O)=NN2)cc1 (stereo unspecified)	100	–
COc1cccc(C(=O)NCc2[nH]nc3ccccc23)c1	51.9	–
CNc1cc(C(=O)N(C)C)c2cccc(Cl)c2n1	–	–
CCOc1ccccc1N(C)C(=O)c1cc(S(=O)(=O)NC2CCCCCC2)ccc1F	–	–
CCOc1ccc(S(=O)(=O)Nc2cnc3ccccc3c2)cc1	–	–
COc1ccc(CN(CC(O)COCc2ccccc2)S(=O)(=O)c2ccccc2Br)cc1 (stereo unspecified)	86	–
CCN1CCN(C(=O)c2cnc(-c3ccccc3)nc2N2CCSCC2)CC1	–	–
CC1(O)NC(C(C#N)C#N)=C(C#N)C(c2ccc(F)cc2)C1[n+]1ccccc1 (stereo unspecified)	–	–
CCCC1(CO)CCCN1C(=O)c1ccc2[nH]ccc2c1 (stereo unspecified)	–	–
COc1cccc(-c2nc(C3CCN(C(=O)Cc4c[nH]c5ccccc45)CC3)no2)c1	65	–
CS(=O)(=O)c1cccc(C(=O)Nc2nnc(-c3ccno3)o2)c1	94.7	–
O=C1/C(=C/c2c[nH]c3ccccc23)Sc2ccccc21	–	–
CN(CC(=O)Nc1nc(-c2ccco2)cs1)c1nc2ccccc2s1	77	–
COc1cc(C2CC(=O)Nc3cc(C)c(C)cc32)cc(Br)c1OC (stereo unspecified)	98	–
CCOc1ccc(NC(=O)COc2ccc([N+](=O)[O-])c(C)c2)cc1	–	–
COc1ccc(Cl)cc1C(=O)N1N=C(C)CC1(O)C(F)(F)F (stereo unspecified)	–	–
COc1ccc(N2C(=O)CSC23CCCCC3)cc1	–	–
CC1=C(C(=O)Nc2ccccc2)C(c2ccc(O)cc2)n2ncnc2N1 (stereo unspecified)	–	–
CCc1[nH]nc2c1C(c1ccccc1[N+](=O)[O-])C(C#N)=C(N)O2 (stereo unspecified)	–	–
COc1cccc2c1OC(c1ccc(F)c(F)c1)N1N=C(c3ccco3)CC21 (stereo unspecified)	–	–
O=C(CSc1ncccc1C(=O)NCc1cccnc1)Nc1cccc(C(F)(F)F)c1	–	–
O=C(NCc1ccccc1Cl)C1(c2ccc(F)cc2)CC1	–	–
SMILES	mHTT-CaM PPI inh	Pf apPOL inh
O=C(Nc1nc(-c2ccccn2)cs1)c1cc(-c2ccco2)on1	99.6	–
CC1(C)N=c2ccc([N+](=O)[O-])cc2=N1	·	64
N#CC1=C(O)NC(=O)C([n+]2ccccc2)C1c1ccccc1I (stereo unspecified)	–	–
CCOc1ccccc1CNC(=O)c1cc(NC(C)=O)cc2nc(C)ccc12	–	–
Cc1cc(NS(=O)(=O)c2ccc(NC(=O)C(Cl)(Cl)Cl)cc2)nc(C)n1	–	86
O=C(CSc1cccc2cccnc12)c1ccc(F)cc1	–	–
CCOc1ccc(Cl)cc1/C=C1/C(=O)ON=C1C	–	–
Cc1[nH]c2ccc([N+](=O)[O-])cc2c1-c1ccccc1	–	–
CCN(CC)CCNC(=O)CN1N=C(c2ccc(Cl)cc2)CCC1=O	–	–
Oc1oc(-c2ccc(Cl)cc2)nc1C=Nc1ccc(Cl)cn1	–	61.8
CCNC(=O)C1=C2CCCN2c2ccc(F)cc2S1(=O)=O	–	–
O=S(=O)(c1ccc2ccccc2c1)N1CCc2cc(Br)ccc21	–	·
O=C(O)c1ccc([N+](=O)[O-])c2c1NCC1CC=CC21 (stereo unspecified)	–	–
Cc1ccc(-c2nc(C(=O)NCc3ccccc3Cl)cs2)n1C	59	–
O=C(Nc1ccc(O)c(-c2nc3ccccc3o2)c1)c1ccc(F)cc1	–	–
CC1=NN(C(=O)Cc2ccc([N+](=O)[O-])cc2)C(O)(C(F)(F)F)C1 (stereo unspecified)	–	–
COc1ccc(C2C=C(c3ccc(Br)s3)Nc3ncnn32)cc1OC (stereo unspecified)	57	–
CCN1CCN(C(=O)C2CCN(c3nccnc3Sc3ccccc3)CC2)CC1	–	–
CC(C)(C)n1nc2c(c1NC(=O)c1cc3ccccc3oc1=O)CS(=O)(=O)C2	–	–
Cc1cccc(NS(=O)(=O)c2cc3c(s2)CCN(C(=O)C2CC2)C3)c1C	–	–
COC(=O)c1ccccc1NC(=O)Cn1cc2c(n1)CCCCC2	–	–
COc1ccc(CNc2nc(-c3ccccc3)nnc2C)cc1	56	–
COc1cccc(C2CC(c3ccc(Cl)cc3Cl)n3nc(N)nc3N2)c1 (stereo unspecified)	52	–
O=C(Nc1cccnc1N1CCC(CN2CCCCC2)CC1)c1ccc(F)cc1F	–	–
CCCn1ccc2sc(C)c(C(=O)N3CCCC3)c2c1=O	–	–
